Laboratory results from PubChem BioAssay (Tox21).
Several values for one entry are separate records, joined by “and”; a condition that tells them apart may be missing. Equal entries are not always repeated. Results filed as inconclusive are left out. A call without a number means that no potency is given here. Activity calls are given as the source filed them. Unless noted, calls follow the shape of the dose curve; as a rule, active = well fitted cell-killing curve with a large enough effect in the repeat runs; inconclusive = weak or mixed curves, or effect the other way; inactive = flat fitted curve, though single readings scatter.

test system: not listed separately; experiment: qHTS assay to identify small molecule agonists of the androgen receptor (AR) signaling pathway in the presence of an antagonist - cell viability counter screen (AID 1259379); details: MDA-kb2 viability, CellTiter-Fluor, 16 h; series mostly up to 92.4 µM; also: nearly all actives have a fitted effect of over 25% in size; also: potency is read from the fitted curve at half-maximal effect
Procedure, shortened: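 Cytotoxicity is assessed by CellTiter-Fluor in MDA-kb2 cells carrying an MMTV-driven luciferase reporter. Cells receive 3.0uM nilutamide plus compounds at 15 concentrations and incubate 16 hr at 37C without CO2 before fluorescence reading.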

Compound	Potency
Clc1ccc(C(Cn2ccnc2)OCc2ccc(Sc3ccccc3)cc2)c(Cl)c1 (stereo unspecified)	inactive
CCCCN1CCCC[C@H]1C(=O)Nc1c(C)cccc1C	inactive
O=S1(=O)CC(Cl)(Cl)C(Cl)(Cl)C1	21.7 µM (active)
Cn1cc(C(=O)[C@@H]2CCc3nc[nH]c3C2)c2ccccc21	inactive
CC(C)CCCCCCCCCCCCCCC(=O)O	inactive
NC(=O)NS(=O)(=O)c1ccc(N)cc1	inactive
COc1cc(-c2ccc(N=C=O)c(OC)c2)ccc1N=C=O	inactive
Cc1onc(-c2ccccc2Cl)c1C(=O)N[C@@H]1C(=O)N2[C@@H]1SC(C)(C)[C@@H]2C(=O)O	inactive
OCCCCCCCCCCCCBr	inactive
C/C(=C(/OCCOc1ccc(Cl)cc1)c1ccc(Cl)cc1Cl)n1ccnc1	inactive
O=C(c1ccc(F)cc1)C1CCN(CCn2c(=O)[nH]c3ccccc3c2=O)CC1	inactive
CCOC(=O)O[C@]1(C(=O)OCCl)CC[C@H]2[C@@H]3CCC4=CC(=O)C=C[C@]4(C)[C@H]3[C@@H](O)C[C@@]21C	inactive
CCCCCCCC(=O)[O-].CCCCCCCC(=O)[O-].[Zn+2]	inactive
CCc1cc(SCc2sc(-c3ccc(C(F)(F)F)cc3)nc2CN2CCN(c3ccc(OC)cc3)CC2)ccc1OCC(=O)O	43.3 µM (active)
CC(C)OC(=O)c1cc2c(OCC(O)CNC(C)(C)C)cccc2[nH]1 (stereo unspecified)	inactive
Cc1cccc(N(C)C(=S)Oc2ccc3c(c2)C2CCC3C2)c1 (stereo unspecified)	inactive
Cc1cc(N)c(S(=O)(=O)O)cc1Cl	inactive
C1CCCC1	inactive
C[C@@H](NCCCc1cccc(C(F)(F)F)c1)c1cccc2ccccc12	29.8 µM (active)
O=c1cccccc1O	inactive
CCCCN(CCCC)C(=O)N(CCCC)CCCC	inactive
Clc1ccc2nsnc2c1NC1=NCCN1	inactive
CCC1OCC(COc2ccc(Oc3ccccc3)cc2)O1 (stereo unspecified)	inactive
N#CC1(c2ccc(F)cc2)CCC(=O)CC1	inactive
COc1cc(-c2nc(NC(=O)c3cc4cc(C)cc(C)c4n3CC(=O)O)sc2CCC2CCCCC2)c(OC)cc1Cl	56 µM (active)

test system: not listed separately; experiment: qHTS assay to identify small molecule agonists of the estrogen receptor beta (ER-beta) signaling pathway - cell viability counter screen (AID 1259380); details: ER-beta-bla HEK293T viability, CellTiter-Glo luminescence, 16 h; series mostly up to 92.4 µM; also: nearly all actives have a fitted effect of over 30% in size; also: potency is read from the fitted curve at half-maximal effect
Procedure, shortened: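 Cytotoxicity is measured in parallel with the reporter screen: after 16 hr compound exposure at 37C and a 2 hr LiveBLAzer step, CellTiter-Glo is added to the same ER-beta-UAS-bla HEK293T wells and luminescence read after 30 min.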

Compound	Potency
Clc1ccc(C(Cn2ccnc2)OCc2ccc(Sc3ccccc3)cc2)c(Cl)c1 (stereo unspecified)	inactive
CCCCN1CCCC[C@H]1C(=O)Nc1c(C)cccc1C	inactive
Cc1[nH]cnc1C[C@H]1CCc2c(C)c3ccccc3n2C1=O	4.74 µM (active)
NC(=O)NS(=O)(=O)c1ccc(N)cc1	inactive
C[n+]1ccn(Cc2ccccc2)c1	inactive
Cc1onc(-c2ccccc2Cl)c1C(=O)N[C@@H]1C(=O)N2[C@@H]1SC(C)(C)[C@@H]2C(=O)O	inactive
CCCC(C)c1ccccc1O (stereo unspecified)	inactive
OCCCCCCCCCCCCBr	inactive
CCC(CN)=C(c1ccccc1)c1ccccc1	21.1 µM (active)
CCOC(=O)O[C@]1(C(=O)OCCl)CC[C@H]2[C@@H]3CCC4=CC(=O)C=C[C@]4(C)[C@H]3[C@@H](O)C[C@@]21C	26.6 µM (active)
CCCCCCCC(=O)[O-].CCCCCCCC(=O)[O-].[Zn+2]	inactive
Cc1cccc(N(C)C(=S)Oc2ccc3c(c2)C2CCC3C2)c1 (stereo unspecified)	inactive
Cc1cc(N)c(S(=O)(=O)O)cc1Cl	inactive
COCCCC/C(=N\OCCN)c1ccc(C(F)(F)F)cc1	13.3 µM (active)
C[C@@H](NCCCc1cccc(C(F)(F)F)c1)c1cccc2ccccc12	21.1 µM (active)
NNc1nc(-c2ccc(N)cc2)cs1	15.4 µM (active)
Clc1ccc2nsnc2c1NC1=NCCN1	inactive
N#CC1(c2ccc(F)cc2)CCC(=O)CC1	inactive
CC(C)(C)CC(C)(C)c1ccc(OCCOCC[N+](C)(C)Cc2ccccc2)cc1	27.3 µM (active) and 16.8 µM (active)
COc1cc(-c2nc(NC(=O)c3cc4cc(C)cc(C)c4n3CC(=O)O)sc2CCC2CCCCC2)c(OC)cc1Cl	19.9 µM (active)

biological target: Androgen receptor (Homo sapiens) (UniProt P10275); experiment: qHTS assay to identify small molecule agonists of the androgen receptor (AR) signaling pathway in the presence of an antagonist (AID 1259381; calls by dose curve; also: nearly all actives have a fitted effect of over 15% in size); details: MDA-kb2 MMTV-luciferase, AR agonist + nilutamide, 16 h; series mostly up to 92.4 µM
Sequence (P10275 whole entry, looked up): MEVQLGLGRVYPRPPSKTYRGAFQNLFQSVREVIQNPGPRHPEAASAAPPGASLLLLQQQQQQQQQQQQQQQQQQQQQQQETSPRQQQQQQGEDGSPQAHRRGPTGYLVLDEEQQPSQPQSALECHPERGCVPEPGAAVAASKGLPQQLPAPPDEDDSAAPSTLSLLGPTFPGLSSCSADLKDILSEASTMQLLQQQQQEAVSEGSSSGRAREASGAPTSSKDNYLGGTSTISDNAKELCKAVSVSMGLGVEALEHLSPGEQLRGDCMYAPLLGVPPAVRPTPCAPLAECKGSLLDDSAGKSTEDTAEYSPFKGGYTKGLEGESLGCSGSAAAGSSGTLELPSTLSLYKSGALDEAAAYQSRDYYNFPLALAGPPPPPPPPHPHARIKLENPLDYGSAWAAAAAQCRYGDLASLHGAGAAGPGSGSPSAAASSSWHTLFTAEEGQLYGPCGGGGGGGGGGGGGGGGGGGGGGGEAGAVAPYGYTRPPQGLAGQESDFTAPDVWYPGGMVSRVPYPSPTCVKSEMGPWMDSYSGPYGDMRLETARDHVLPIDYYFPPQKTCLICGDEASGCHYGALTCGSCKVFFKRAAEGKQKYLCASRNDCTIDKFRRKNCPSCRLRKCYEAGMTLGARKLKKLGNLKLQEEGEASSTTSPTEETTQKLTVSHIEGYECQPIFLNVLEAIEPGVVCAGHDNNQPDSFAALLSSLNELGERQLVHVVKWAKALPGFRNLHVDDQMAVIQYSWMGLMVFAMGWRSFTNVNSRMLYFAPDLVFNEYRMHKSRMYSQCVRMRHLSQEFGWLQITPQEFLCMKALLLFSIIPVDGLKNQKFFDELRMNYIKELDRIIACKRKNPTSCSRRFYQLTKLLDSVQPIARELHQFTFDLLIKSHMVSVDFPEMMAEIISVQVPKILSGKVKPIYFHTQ
Procedure, shortened: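 Agonist-mode confirmation screen: human MDA-kb2 cells stably expressing luciferase under an MMTV promoter bearing AR and GR response elements, co-treated with 3.0uM nilutamide (final). Luminescence measured after 16hr compound incubation.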

Compound	Potency
CCN(Cc1cccnc1)C(=O)c1cccc(Cl)c1[C@]1(C)C(=O)N(Cc2ccc(OC)cc2OC)c2ccc(Cl)cc21	inactive
CCCCN1CCCC[C@H]1C(=O)Nc1c(C)cccc1C	inactive
O=S1(=O)CC(Cl)(Cl)C(Cl)(Cl)C1	inactive
OCCN1CCN(CC/C=C2/c3ccccc3Sc3ccc(C(F)(F)F)cc32)CC1	inactive
O=C(c1ccc(F)cc1)C1CCN(CCn2c(=O)[nH]c3ccccc3c2=O)CC1	inactive
CCC(CN)=C(c1ccccc1)c1ccccc1	inactive
CC(C)OC(=O)c1cc2c(OCC(O)CNC(C)(C)C)cccc2[nH]1 (stereo unspecified)	inactive
C[C@@H](NCCCc1cccc(C(F)(F)F)c1)c1cccc2ccccc12	inactive
Clc1ccc2nsnc2c1NC1=NCCN1	inactive
N#CC1(c2ccc(F)cc2)CCC(=O)CC1	inactive
COc1cc(-c2nc(NC(=O)c3cc4cc(C)cc(C)c4n3CC(=O)O)sc2CCC2CCCCC2)c(OC)cc1Cl	inactive
